# According to PubChem BioAssay (EPA / NIEHS):
# Results filed as inconclusive are left out. The source made the active and inactive calls. Rule for the calls: active = hit-call score of the fitted dose curve at least 0.9, where 1 is the maximum; inconclusive = response in the unintended direction; inactive = score below 0.9.
# Assay: Tanguay_ZF_120hpf_OTIC_legacy: (Legacy) Oregon State University Tanguay Lab 120 Hour Post-fertilization zebrafish Assay for Otic Vesicle Malformation (AID 2283639)
# Outline: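 Otic vesicle malformation is read as a yes/no morphology call at 120 hpf. Exposure is static at 28C with 0.64% (vol/vol) DMSO; embryos that die are excluded from non-mortality endpoints.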
row,Structure (SMILES),outcome
1,CC1=C(C)S(=O)(=O)CCS1(=O)=O,inactive
2,Cc1cn([C@H]2C=C[C@@H](CO)O2)c(=O)[nH]c1=O,inactive
3,O=C(N[C@@H](c1ccccc1)[C@@H]1CCCCN1)c1cccc(C(F)(F)F)c1Cl,inactive
4,CCCCC(CC)COP(=O)(OCC(CC)CCCC)OCC(CC)CCCC (centres undefined),inactive
5,COC(=O)CCCC(=O)OC,inactive
6,CCCCCCCCCCCCCCCCO,inactive
7,CC(N)=O,inactive
8,CCCCCCC(CCCCCCCCCCC(=O)OCC(COC(C)=O)OC(C)=O)OC(C)=O (centres undefined),inactive
9,C=CCCCCCCCCCCCC,inactive
10,CC(=O)S[C@H](C(=O)N[C@H]1Cc2ccccc2[C@H]2CCC[C@@H](C(=O)O)N2C1=O)C(C)C,inactive
11,CCCCCCC(C=O)=Cc1ccccc1,inactive
12,CCCCc1nc2cccnc2n1Cc1ccc(-c2ccccc2-c2nnn[nH]2)cc1,inactive
13,CC(C)c1cccc(C(C)C)c1NC(=O)NS(=O)(=O)c1cc(C(C)(C)O)co1,inactive
14,CC(C)(C)c1ccccc1,inactive
15,O=C(NS(=O)(=O)/C=C/c1cccs1)c1ccc(F)cc1Br,inactive
16,CC1(C)C(=O)NC(=O)N1CO,inactive
17,CC(=O)O[C@]1(C(C)=O)CC[C@H]2[C@@H]3C=C(Cl)C4=CC(=O)[C@@H]5C[C@@H]5[C@]4(C)[C@H]3CC[C@@]21C,inactive
18,CC(=O)[C@@]1(O)CC[C@H]2[C@@H]3CCC4=CC(=O)CC[C@]4(C)[C@H]3CC[C@@]21C,inactive
19,CS(=O)(=O)c1ccc([C@@H](C[C@H]2CCC(=O)C2)C(=O)Nc2cnccn2)cc1Cl,inactive
